# Source: the supplement of paper PMC4466140
# Assays:
# Assay in all cases: SPOT peptide array binding signal intensity (averaged, normalized) (arbitrary units (background-subtracted, floor 0; scale differs between SH3 domains)); higher = stronger binding of the SH3 domain to the peptide
# AgAbp1 = molecular target: AgAbp1
# Summary of the method: (§1)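 Binding signal is given in arbitrary units that differ between domains and is the normalized, background-subtracted spot intensity averaged across replicates. Each GST-SH3 fusion from one of four yeast species was made in E. coli BL21(DE3), purified on glutathione Sepharose and incubated at 10 μg/ml overnight at 4°C on cellulose-bound synthetic 15-mer peptides in which cysteines were replaced by serines. Detection used anti-GST antibody, an HRP anti-mouse secondary and luminol, followed by imaging and Genespotter quantification.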
# AgBbc1 = molecular target: AgBbc1
# Summary of the method: as §1
# AgBem1-D1 = molecular target: AgBem1-D1
# Summary of the method: as §1
# AgBzz1-D1 = molecular target: AgBzz1-D1
# Summary of the method: as §1
# AgBzz1-D2 = molecular target: AgBzz1-D2
# Summary of the method: as §1
# AgCyk3 = molecular target: AgCyk3
# Summary of the method: as §1
# AgFus1 = molecular target: AgFus1
# Summary of the method: as §1
# AgHof1 = molecular target: AgHof1
# Summary of the method: as §1
# AgHse1 = molecular target: AgHse1
# Summary of the method: as §1
# AgLsb1 = molecular target: AgLsb1
# Summary of the method: as §1
# AgLsb4 = molecular target: AgLsb4
# Summary of the method: as §1
# AgMyo5 = molecular target: AgMyo5
# Summary of the method: as §1
# AgNbp2 = molecular target: AgNbp2
# Summary of the method: as §1
# AgRvs167 = molecular target: AgRvs167
# Summary of the method: as §1
# AgSho1 = molecular target: AgSho1
# Summary of the method: as §1
# AgSla1-D1-D2 = molecular target: AgSla1-D1-D2
# Summary of the method: as §1
# AgSla1-D3 = molecular target: AgSla1-D3
# Summary of the method: as §1
# CaAbp1-D1 = molecular target: CaAbp1-D1
# Summary of the method: as §1
# CaAbp1-D2 = molecular target: CaAbp1-D2
# Summary of the method: as §1
# CaBbc1 = molecular target: CaBbc1
# Summary of the method: as §1
# CaBem1-D1 = molecular target: CaBem1-D1
# Summary of the method: as §1
# CaBzz1-D1 = molecular target: CaBzz1-D1
# Summary of the method: as §1
# CaBzz1-D2 = molecular target: CaBzz1-D2
# Summary of the method: as §1
# CaCyk3 = molecular target: CaCyk3
# Summary of the method: as §1
# CaFus1 = molecular target: CaFus1
# Summary of the method: as §1
# CaHof1 = molecular target: CaHof1
# Summary of the method: as §1
# CaHse1 = molecular target: CaHse1
# Summary of the method: as §1
# CaLsb1 = molecular target: CaLsb1
# Summary of the method: as §1
# CaLsb4 = molecular target: CaLsb4
# Summary of the method: as §1
# CaMyo5 = molecular target: CaMyo5
# Summary of the method: as §1
# CaNbp2 = molecular target: CaNbp2
# Summary of the method: as §1
# CaRvs167 = molecular target: CaRvs167
# Summary of the method: as §1
# CaRvs167-3 = molecular target: CaRvs167-3
# Summary of the method: as §1
# CaSho1 = molecular target: CaSho1
# Summary of the method: as §1
# CaSla1-D1-D2 = molecular target: CaSla1-D1-D2
# Summary of the method: as §1
# CaSla1-D3 = molecular target: CaSla1-D3
# Summary of the method: as §1
# ScAbp1 = molecular target: ScAbp1
# Summary of the method: as §1
# ScBbc1 = molecular target: ScBbc1
# Summary of the method: as §1
# ScBem1-D1 = molecular target: ScBem1-D1
# Summary of the method: as §1
# ScBzz1-D1 = molecular target: ScBzz1-D1
# Summary of the method: as §1
# ScBzz1-D2 = molecular target: ScBzz1-D2
# Summary of the method: as §1
# ScCyk3 = molecular target: ScCyk3
# Summary of the method: as §1
# ScFus1 = molecular target: ScFus1
# Summary of the method: as §1
# ScHof1 = molecular target: ScHof1
# Summary of the method: as §1
# ScHse1 = molecular target: ScHse1
# Summary of the method: as §1
# ScLsb1 = molecular target: ScLsb1
# Summary of the method: as §1
# ScLsb2 = molecular target: ScLsb2
# Summary of the method: as §1
# ScLsb3 = molecular target: ScLsb3
# Summary of the method: as §1
# ScLsb4 = molecular target: ScLsb4
# Summary of the method: as §1
# ScMyo3 = molecular target: ScMyo3
# Summary of the method: as §1
# ScMyo5 = molecular target: ScMyo5
# Summary of the method: as §1
# ScNbp2 = molecular target: ScNbp2
# Summary of the method: as §1
# ScPex13 = molecular target: ScPex13
# Summary of the method: as §1
# ScRvs167 = molecular target: ScRvs167
# Summary of the method: as §1
# ScSho1 = molecular target: ScSho1
# Summary of the method: as §1
# ScSla1-D1-D2 = molecular target: ScSla1-D1-D2
# Summary of the method: as §1
# ScSla1-D3 = molecular target: ScSla1-D3
# Summary of the method: as §1
# SpAbp1-D1 = molecular target: SpAbp1-D1
# Summary of the method: as §1
# SpBbc1 = molecular target: SpBbc1
# Summary of the method: as §1
# SpBzz1-D1 = molecular target: SpBzz1-D1
# Summary of the method: as §1
# SpBzz1-D2 = molecular target: SpBzz1-D2
# Summary of the method: as §1
# SpCyk3 = molecular target: SpCyk3
# Summary of the method: as §1
# SpHof1 = molecular target: SpHof1
# Summary of the method: as §1
# SpHof1-2 = molecular target: SpHof1-2
# Summary of the method: as §1
# SpHof1-3 = molecular target: SpHof1-3
# Summary of the method: as §1
# SpHse1 = molecular target: SpHse1
# Summary of the method: as §1
# SpLsb1 = molecular target: SpLsb1
# Summary of the method: as §1
# SpLsb4 = molecular target: SpLsb4
# Summary of the method: as §1
# SpMyo1 = molecular target: SpMyo1
# Summary of the method: as §1
# SpNbp2 = molecular target: SpNbp2
# Summary of the method: as §1
# SpPex13 = molecular target: SpPex13
# Summary of the method: as §1
# SpRvs167 = molecular target: SpRvs167
# Summary of the method: as §1
# SpSla1-D1-D2 = molecular target: SpSla1-D1-D2
# Summary of the method: as §1
# SpSla1-D3 = molecular target: SpSla1-D3
# Summary of the method: as §1
binder,measurement,setting,value
AAHKTKPSIPPKKVE,SPOT peptide array binding signal intensity,AgAbp1,1520
same,SPOT peptide array binding signal intensity,AgBbc1,≤ 0
same,SPOT peptide array binding signal intensity,AgBem1-D1,≤ 0
same,SPOT peptide array binding signal intensity,AgBzz1-D1,57.5
same,SPOT peptide array binding signal intensity,AgBzz1-D2,5.5
same,SPOT peptide array binding signal intensity,AgCyk3,≤ 0
same,SPOT peptide array binding signal intensity,AgFus1,≤ 0
same,SPOT peptide array binding signal intensity,AgHof1,20
same,SPOT peptide array binding signal intensity,AgHse1,≤ 0
same,SPOT peptide array binding signal intensity,AgLsb1,≤ 0
same,SPOT peptide array binding signal intensity,AgLsb4,≤ 0
same,SPOT peptide array binding signal intensity,AgMyo5,3.75
same,SPOT peptide array binding signal intensity,AgNbp2,≤ 0
same,SPOT peptide array binding signal intensity,AgRvs167,1
same,SPOT peptide array binding signal intensity,AgSho1,8
same,SPOT peptide array binding signal intensity,AgSla1-D1-D2,≤ 0
same,SPOT peptide array binding signal intensity,AgSla1-D3,3.25
same,SPOT peptide array binding signal intensity,CaAbp1-D1,2440
same,SPOT peptide array binding signal intensity,CaAbp1-D2,6290
same,SPOT peptide array binding signal intensity,CaBbc1,42
same,SPOT peptide array binding signal intensity,CaBem1-D1,≤ 0
same,SPOT peptide array binding signal intensity,CaBzz1-D1,257
same,SPOT peptide array binding signal intensity,CaBzz1-D2,243
same,SPOT peptide array binding signal intensity,CaCyk3,≤ 0
same,SPOT peptide array binding signal intensity,CaFus1,≤ 0
same,SPOT peptide array binding signal intensity,CaHof1,1.5
same,SPOT peptide array binding signal intensity,CaHse1,13.2
same,SPOT peptide array binding signal intensity,CaLsb1,≤ 0
same,SPOT peptide array binding signal intensity,CaLsb4,≤ 0
same,SPOT peptide array binding signal intensity,CaMyo5,1
same,SPOT peptide array binding signal intensity,CaNbp2,≤ 0
same,SPOT peptide array binding signal intensity,CaRvs167,1.67
same,SPOT peptide array binding signal intensity,CaRvs167-3,≤ 0
same,SPOT peptide array binding signal intensity,CaSho1,≤ 0
same,SPOT peptide array binding signal intensity,CaSla1-D1-D2,282
same,SPOT peptide array binding signal intensity,CaSla1-D3,3.25
same,SPOT peptide array binding signal intensity,ScAbp1,907
same,SPOT peptide array binding signal intensity,ScBbc1,≤ 0
same,SPOT peptide array binding signal intensity,ScBem1-D1,≤ 0
same,SPOT peptide array binding signal intensity,ScBzz1-D1,3.5
same,SPOT peptide array binding signal intensity,ScBzz1-D2,1.5
same,SPOT peptide array binding signal intensity,ScCyk3,≤ 0
same,SPOT peptide array binding signal intensity,ScFus1,≤ 0
same,SPOT peptide array binding signal intensity,ScHof1,0.5
same,SPOT peptide array binding signal intensity,ScHse1,≤ 0
same,SPOT peptide array binding signal intensity,ScLsb1,0.25
same,SPOT peptide array binding signal intensity,ScLsb2,0.5
same,SPOT peptide array binding signal intensity,ScLsb3,144
same,SPOT peptide array binding signal intensity,ScLsb4,13.5
same,SPOT peptide array binding signal intensity,ScMyo3,8.5
same,SPOT peptide array binding signal intensity,ScMyo5,2
same,SPOT peptide array binding signal intensity,ScNbp2,≤ 0
same,SPOT peptide array binding signal intensity,ScPex13,7
same,SPOT peptide array binding signal intensity,ScRvs167,3.17
same,SPOT peptide array binding signal intensity,ScSho1,6
same,SPOT peptide array binding signal intensity,ScSla1-D1-D2,≤ 0
same,SPOT peptide array binding signal intensity,ScSla1-D3,2.5
same,SPOT peptide array binding signal intensity,SpAbp1-D1,282
same,SPOT peptide array binding signal intensity,SpBbc1,≤ 0
same,SPOT peptide array binding signal intensity,SpBzz1-D1,311
same,SPOT peptide array binding signal intensity,SpBzz1-D2,≤ 0
same,SPOT peptide array binding signal intensity,SpCyk3,≤ 0
same,SPOT peptide array binding signal intensity,SpHof1,0.25
same,SPOT peptide array binding signal intensity,SpHof1-2,6
same,SPOT peptide array binding signal intensity,SpHof1-3,3
same,SPOT peptide array binding signal intensity,SpHse1,32.8
same,SPOT peptide array binding signal intensity,SpLsb1,11.5
same,SPOT peptide array binding signal intensity,SpLsb4,4
same,SPOT peptide array binding signal intensity,SpMyo1,≤ 0
same,SPOT peptide array binding signal intensity,SpNbp2,12.5
same,SPOT peptide array binding signal intensity,SpPex13,1
same,SPOT peptide array binding signal intensity,SpRvs167,9.5
same,SPOT peptide array binding signal intensity,SpSla1-D1-D2,4
same,SPOT peptide array binding signal intensity,SpSla1-D3,2.5
